Structures are written as SMILES. The panel holds about 83,000 compounds, 20% with a hit somewhere; the sample as a whole holds those more often.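 Method: cells in 96-well plates; compound added at one concentration; 48 h incubation; percent growth measured; values under 10 scored active.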 A number with no mark means an inactive call. Calls of active or inactive are those of the source.

What all share (test): NCI-60 one-dose screen, 48 h (100 = growth as untreated, 0 = no growth, -100 = all killed)
Common to all, as to details: 10 µM unless noted

For test [1], the system named is HCT-15 colon.
Test [2] deals with HT29 colon.
Test [3] concerns SNB-75 CNS.
For test [4], the system named is SNB-19 CNS.
The test system of test [5] is U251 CNS.
Test [6] deals with PC-3 prostate.
In test [7] the test system is SK-MEL-5 melanoma.
In test [8] the test system is UACC-62 melanoma.
In test [9] the test system is LOX IMVI melanoma.
Test [10] concerns SK-MEL-28 melanoma.

As for `CC(=O)O[C@H](C[C@H](C(C)C)N(C)C(=O)[C@@H](NC(=O)[C@H]1CCCCN1C)C(C)C)c1nc(C(=O)N[C@@H](Cc2ccccc2)C[C@H](C)C(=O)O)c(C(C)C)s1`, the growth in [1] is 8.7% (active); in [2], 2.43% (active); in test [3], 22.6%; in [4] it was 27.6%; in test [5] it was 15.4%; in test [6], 29.9%. Besides, the growth was -43.9% (active) in test [7], 31.1% in test [8], 10.5% in test [9] and 60.9% in [10].
On to `CC1(C)N=C(N)N=C(N)N1c1ccc(OCCCNC(=O)Nc2ccc(S(=O)(=O)F)cc2)c(Cl)c1`, for which the growth is 41.5% in test [1]; 8% (active) in test [2]; 57.6% in test [3]; 28.6% in [4]; 24.5% in test [5]; 12.7% in [6]. Also, the growth is 29% in [7], 23.7% in [8], 16.2% in test [9] and 54.2% in test [10].
`CC(CO)NC1CCCCC1` (stereo not given): the growth is 100% in test [1]; 117% in test [2]; 86.9% in test [3]; 102% in test [4]; 98.9% in [5]; 105% in test [6]. The growth in test [7] was 104%; in [8], 104%; in test [9], 94.3%; in [10], 114%.
As to `O=C(c1ccccc1O)c1[nH]c(Cl)c(Cl)c1-n1c(C(=O)c2ccccc2O)cc(Cl)c1Cl`, the growth in test [1] is 9.94% (active); in test [2], 4.28% (active); in test [3] it was -1.42% (active); in [4] it was 9.34% (active); in test [5] it was -11.8% (active); in [6], -13.4% (active). The growth in [7] was -77.9% (active); in [8], -22% (active); in test [9], 10.5%; in [10], 14.2%.
For the compound `COc1cc2c(cc1OCCCCn1c(-c3cccs3)nc3ccccc31)N=C[C@@H]1CCCN1C2=O`, the growth in test [1] is -11.9% (active); in [2], 2.34% (active); in test [3], -65.4% (active); in test [4], 10.5%; in test [5], -2.52% (active); in [6], -4.05% (active). The growth in test [7] was -80% (active); in [8] it was -91.1% (active); in test [9], -48.9% (active); in test [10], -37.4% (active).
As to `O=C(CCCC1CCCCC1)OCC(Cl)(Cl)Cl`, the growth in [1] is 108%; in [2], 103%; in test [3], 101%; in [4], 106%; in test [5] it was 97%; in [6], 91.4%. In addition, the growth in test [7] is 107%; in test [8], 98.9%; in [9] it was 101%; in test [10], 113%.
For `COc1cc2c(cc1OCCCCCn1c(-c3ccco3)nc3ccccc31)N=C[C@@H]1CCCN1C2=O`, the growth in test [1] was 7.84% (active); in test [2], 1.38% (active); in test [3], -64.2% (active); in test [4], 23.3%; in test [5] it was 8.03% (active); in test [6], 17.5%. In addition, the growth in test [7] is -17% (active); in test [8], -86.9% (active); in test [9], -31.6% (active); in test [10], -58.6% (active).
Regarding `O=C(Nc1ccc([N+](=O)[O-])cc1)C(Cl)(Cl)Cl`, the growth is 80.8% in test [1]; 101% in test [2]; 96.6% in test [3]; 94.7% in [4]; 93.9% in test [5]; 95.1% in [6]. Further, the growth is 99.4% in test [7], 84.9% in [8], 63.3% in test [9] and 103% in test [10].
For the compound `COC(=O)[C@@]1(C)CC[C@]2(C)CC[C@]3(C)C4=CC(=O)c5c(cc(O)c(O)c5C)[C@]4(C)CC[C@@]3(C)[C@@H]2C1`, the growth in test [1] was 36.9%; in test [2], 90.2%; in test [3] it was 112%; in test [4], 60.5%; in [5], 42%; in test [6], 33.8%. Further, the growth was 7.93% (active) in test [7], 28.3% in [8], 50.7% in test [9] and 91.3% in test [10].
As to `CN1CC(=O)N(O)C1(C)c1cccnc1` (stereo not given), the growth was 96.9% in test [1]; 97.8% in test [2]; 88.5% in test [3]; 105% in [4]; 102% in [5]; 95.8% in [6]. Moreover, the growth was 101% in [7], 104% in test [8], 97.3% in test [9] and 103% in test [10].
`Cc1c(O)c(CN(CCCl)CCCl)cc(CN(CCCl)CCCl)c1O`: the growth is 82.7% in test [1]; 70.8% in [2]; 78.9% in test [3]; 99.7% in test [4]; 81.6% in [5]; 65.8% in test [6]. In addition, the growth in [7] is 91.7%; in test [8] it was 89.1%; in test [9], 77.4%; in test [10], 102%.
Take `CC(=O)O[C@H](C[C@H](C(C)C)N(C)C(=O)[C@@H](NC(=O)[C@H]1CCCCN1C)C(C)C)c1nc(C(=O)NC2CCC(C(=O)O)CC2)cs1` (stereo not given in full): the growth in test [1] is 70.6%; in [2], 17.7%; in test [3], -1.9% (active); in test [4], 40.9%; in [5], 33.2%; in test [6] it was 48.5%. The growth was 49.8% in test [7], 28% in test [8], 35.5% in test [9] and 71.4% in test [10].

For the origin of these results see PubChem BioAssay (NCI).
